Compound activity: PubChem, National Center for Advancing Translational Sciences (NCATS)
Rows were chosen to be rich in hits. Some 19% of all compounds tested hit in one or more screens of this group.
HT1080 IDH1KD tx = toxicity to HT-1080 IDH1 knockdown cells (counter line). HT-1080 IDH1 knockdown viability, ATP luminescence, 48 h. Potency, µM (doses to about 46.1 µM), hits mostly cytotoxic. actives 2% (n = 360,000). AID 686971
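Viability of IDH1-knockdown HT-1080 fibrosarcoma cells was assessed by CellTiter-Glo after 48 h at 37 °C with titrated compound; concentration-effect curves were classified by fit quality and response size.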
TDP1 cell CPT = growth inhibition of DT40 Tdp1-/-;hTDP1 cells with camptothecin (screen for TDP1 inhibitors). chicken DT40 Tdp1-/-;hTDP1 cells + 20 nM CPT, ATP luminescence, 48 h. Potency, µM (top dose mostly 46.2 µM), actives largely listed as inhibitors. actives 12% (n = 420,000). AID 686979; also: nearly all actives have a fitted effect of over 55% in size
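Chicken DT40 Tdp1-/- cells stably complemented with human TDP1 were seeded at 400 cells/well in medium containing 20 nM camptothecin, exposed to pin-transferred compounds, and grown at 37 °C for at least 48 hr. Viability was read as ATP luminescence.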
TDP1 cell noCPT = qHTS for Inhibitors of human tyrosyl-DNA phosphodiesterase 1 (TDP1): qHTS in cells in absence of CPT; DT40 Tdp1-/- hTDP1 cells, no CPT, ATP luminescence, 48 h; Potency, µM (series often up to 46.2 µM), hits mostly inhibitors; actives 15% (n = 420,000); AID 686978, 2013; also: nearly all actives have a fitted effect of over 55% in size
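Growth of hTDP1-complemented DT40 Tdp1-knockout cells is measured by ATP luminescence after at least 48 hr compound exposure at 37 °C, with DMSO substituting for the 20 nM CPT used in the parallel screen.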
IL-1B inflam inh = blocks inflammasome-driven IL-1 beta release. THP-1 LPS/ATP IL-1B secretion, AlphaLISA, 16 h; active compounds read low. activity change, % at 57.5 µM. actives 4.7% (n = 360,000). AID 743279; in the data active = activity change below about -50%; inconclusive = mostly about -30% to -49%
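THP-1 cells pretreated 1 hr with compounds (up to 57.5 uM final), then stimulated with LPS (250 ng/mL final) plus ATP (1.25 mM final); secreted IL-1B measured by AlphaLISA after 16 hr, decreased signal indicating inhibition.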
ELG1 DNA repair = blocks ELG1-dependent DNA repair in HEK293T cells; HEK293T ELG1-luciferase reporter, luminescence, 16 h; DNA damage induced by 5-fluorouridine; Potency, µM (top dose mostly 46.1 µM), actives largely listed as inhibitors; actives 2.3% (n = 330,000); also: nearly all actives have a fitted effect of over 55% in size
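Overnight (16 hr) co-exposure of 2,000 cells/well to 5-fluorouridine and compound at 37 °C preceded detection. Luciferase was quantified via ONE-Glo luminescence; loss of signal denotes inhibition.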
HT1080-NT tox = kills 2HG-producing HT-1080-NT fibrosarcoma cells; HT-1080-NT fibrosarcoma viability, CellTiter-Glo ATP luminescence, 48 h; Potency, µM (highest dose often 46.1 µM), usual class: cytotoxic; actives 1.6% (n = 360,000); AID 686970;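 also: NT is the 2HG producing partner of a matched IDH1 knockdown line; nearly all actives have a fitted effect of over 55% in size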
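Toxicity toward the 2HG-producing NT line was scored as %Activity, normalised to DMSO and no-cell wells, from CellTiter-Glo luminescence after 48 hours' treatment.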
Hits are given with their value; – = inactive; ? = inconclusive; · = not tested or not shown; ! = not confirmed by another sample; [ ] = another dose, or the depositor's remark. Unless noted, calls follow the shape of the dose curve; as a rule, active = well fitted curve in the direction sought with a large enough effect; inconclusive = small, poorly fitted or top-dose-only effect, or another doubt; inactive = no such curve, though single readings can be large; an effect the other way counts as inactive or inconclusive.

SMILES	HT1080 IDH1KD tx	TDP1 cell CPT	TDP1 cell noCPT	IL-1B inflam inh	ELG1 DNA repair	HT1080-NT tox
O=C(NCCc1ccccc1)c1nn(-c2ccccc2Cl)nc1CO	·	11.6µM	13µM	·	·	·
Cc1cc(Br)c(S(=O)(=O)NCc2ccncc2)cc1C	?	5.8µM	7.3µM	–	?	?
CC1=CN2C(=N)/C(=C/c3ccc([N+](=O)[O-])o3)C(=O)N=C2S1	?	0.651µM	1.3µM	-104.2	?	?
O=C(Cc1sc(Nc2ccccc2)nc1-c1ccccc1)NCc1ccccc1	?	16µM	?	-68	?	?
CC1Cc2[nH]c(=S)[nH]c(=O)c2C(c2ccc(F)cc2)O1 (stereo unspecified)	–	–	–	–	·	–
COCc1cc(C)nc(SCC[N+](C)(C)CC(=O)Nc2cccc(C(F)(F)F)c2)c1C#N	–	21µM	?	-51	–	–
COc1ccc(N2CC(NC(=O)/C=C\c3ccccc3)CC2=O)cc1OC (stereo unspecified)	·	–	–	·	·	·
N/C(=N\O)c1ccc(N2CCN(c3ncccc3C(F)(F)F)CC2)nc1	–	?	18.4µM	–	?	–
CCCCCCCCNc1ccccc1S(=O)(=O)NCc1ccccc1	?	?	18µM	–	–	?
COc1cc2[nH]c(C(=O)N3CCc4ccccc43)cc2c(OC)c1OC	–	?	?	–	?	–
COc1cccc(C(C(=O)NC(C)(C)C)N(C(=O)CCC(=O)Nc2cc(C)on2)c2ccc3c(c2)OCCO3)c1OC (stereo unspecified)	–	–	?	–	–	–
COc1ccc(C[C@@H]2CN3C(=NC[C@@H]3C)N2C[C@H](C)NC(=O)c2ccc(C)c(Br)c2)cc1	–	18.4µM	14.6µM	–	–	–
COc1cccc(C(=O)Nc2ccc(-n3nncc3C(C)(C)C)cc2)c1	–	?	21µM	–	?	–
Cc1nnc(Cc2ccccc2)c2n[nH]c(C)c12	–	0.73µM	0.73µM	–	·	–
O=C(Nc1nnc(-c2cc(Cl)ccc2Cl)o1)c1ccco1	–	?	16µM	–	?	–
COc1ccc(-c2noc(CN(C(=O)C(C)Oc3ccc(C)cc3)C(C)C)n2)cc1 (stereo unspecified)	·	16.4µM	14.6µM	·	·	·
CS(=O)(=O)Nc1cccc(-c2cncnc2NCc2cccnc2)c1	·	–	–	·	·	·
O=C(NCc1cccs1)c1ccc2nc([C@@H]3O[C@H](CO)[C@H](O)[C@H](O)[C@H]3O)[nH]c2c1	–	–	–	–	·	–
O=C(COc1ccc2oc3c(c2c1)CCCC3)Nc1cccc(Br)c1	·	?	21µM	·	·	·
COc1ccc(NC(=O)c2cc(C3CCCCN3C(=O)OCc3ccccc3)on2)c(C)c1 (stereo unspecified)	–	?	?	–	·	–
Cc1ccc(NS(=O)(=O)c2cc(-c3cnc(C4CC4)o3)ccc2C)cc1Cl	·	7.3µM	5.2µM	·	·	·
COc1ccc(NC(=O)c2ccc(Oc3ncccn3)cc2)cc1	–	–	–	–	?	–
O=c1[nH]c(=S)ccn1C1OC(CO)C(O)C1O (stereo unspecified)	–	?	?	–	·	?
COc1ccc(N2C(c3ccsc3)=Cc3cc4c(cc3C2c2c[nH]c3ccccc23)OCO4)cc1 (stereo unspecified)	?	?	23µM	–	·	21µM
Cc1cc(C)c(C#N)c(Nc2ccc3c(c2)OCCO3)n1	–	–	?	–	–	–
SMILES	HT1080 IDH1KD tx	TDP1 cell CPT	TDP1 cell noCPT	IL-1B inflam inh	ELG1 DNA repair	HT1080-NT tox
CCOC(=O)[C@]12CCCC=C1N(Cc1ccco1)C(=O)[C@H](CC(=O)NCCCCc1ccccc1)C2	?	23.1µM	?	?	·	–
CCc1ccc2ncc3c(-c4ccccc4)nn(-c4ccccc4)c3c2c1	·	?	13µM	·	·	·
CC(=O)N1CCOc2ccc(S(=O)(=O)NCCc3ccccc3)cc21	–	–	–	–	–	–
CSc1cccc(NC(=O)CN(C)S(=O)(=O)c2ccc3c(c2)CCCN3C(C)=O)c1	·	?	26µM	·	·	·
Cc1ccc(C(=O)Nc2ccc(Cl)cn2)cc1	10µM	7.31µM	8.2µM	–	?	15.8µM
CC(C)S(=O)(=O)N1CCN(c2nc(-c3cccs3)nc3ccccc23)CC1	–	11µM	18µM	·	·	–
Cc1ccc(N(C(=O)c2csnn2)C(C(=O)NC2CCCC2)c2ccccn2)c(C)c1 (stereo unspecified)	–	–	–	–	–	–
COc1cccc(C2(CC(=O)N3CCCCC3CO)CC(=O)N(C)C2=O)c1 (stereo unspecified)	·	–[9.04 µM]	–	·	·	·
CN(CC(=O)Nc1ccc(Cl)c(Cl)c1)C(=O)c1ccccc1SCC(=O)N1CCCC1	–	?	23µM	–	·	–
COc1ccc(OC)c(NC(=O)c2cnc(Nc3ccc(C)c(Cl)c3)c3ccccc23)c1	·	–	?	·	·	·
Cc1sc2ncnc(SCC(=O)N3CCCC(C(F)(F)F)C3)c2c1C (stereo unspecified)	–	–	–	–	–	–
CCc1nc2ccc(C(=O)N(C)CCN(C)C)cn2c1N(C)Cc1cc2ccccc2s1	?	?	?	?	·	16µM
CC(=O)Nc1cccc(OCCCNC(=O)c2ccc(C(C)(C)C)cc2)c1	15µM	?	?	–	–	?
Cc1ccc(OCC(=O)Nc2ccc(S(=O)(=O)Nc3ncccn3)cc2)c(C(C)(C)C)c1	·	–	–	·	·	·
COc1ccc(-c2cc(=O)c3cc(O)ccc3o2)cc1	–	–	–	–	?	–
Cc1ccc(-c2csc(NC(=O)CN3CC(C)OC(C)C3)n2)cc1 (stereo unspecified)	?	?	?	–	?	?
O=C(c1csnn1)N1CCC[C@@]2(CCN(Cc3ccccc3)C2)C1	·	–	–	·	·	·
CC(C)Cc1ccc(C(C)C(=O)OCC(=O)c2c[nH]c3ccccc23)cc1 (stereo unspecified)	?	10.3µM	13µM	–	?	?
Cc1ccc(NC(=O)Cn2c(=O)n(CCCCCC(=O)NCc3ccc(F)cc3)c(=O)c3sccc32)cc1C	·	?	6.5µM	·	·	·
Cc1cccc(NC(=O)CS(=O)(=O)c2cccc3nsnc23)c1	·	–	–	·	·	·
COc1ccc(/C=N/NC(=S)Nc2ccccc2)cc1COc1cccc(C)c1C	–	?	?	–	–	–
